Consider five compounds from PubChem BioAssay.

A short description of experiment [1]: compounds binding Alexa647 anti-His antibody – biochemical, small-molecule microarray, 635 nm fluorescence, artefact control for SMM control protein annotation, primary screen (AID 1128).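 Further: score merges feature fluorescence with signal-to-noise for each printed compound spot.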 The following applies: higher = more signal.
Experiment [2] deals with Human papillomavirus type 1a E7 protein (residues 1-88). Briefly: HPV1a E7 small-molecule binders, primary screen, biochemical, small-molecule microarray, residues 1-88, 635 nm (AID 1129). To be noted: small-molecule microarray binding, fluorescence 635 nm; higher = more signal.
Experiment [3] addresses Focal adhesion kinase 1 (Homo sapiens) (UniProt Q05397). Briefly: PTK2 protein binding on printed compound slides – biochemical, small-molecule microarray, 635/667 nm fluorescence, BSA, DTT, primary screen (AID 1130).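 Further: composite of spot emission at 667 nm and signal to noise over triplicate slides.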 To be noted: 635 nm fluorescence, higher = more signal.
In experiment [4] the test system is Fibrinogen (Alexa647-labelled). Nature of the experiment: Alexa647-fibrinogen binding to printed small molecules – biochemical, small-molecule microarray, 635/667 nm fluorescence, artefact control for SMM control-protein annotation, profiling panel (AID 1131).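 Further: z-score merges 667 nm fluorescence with per-spot signal-to-noise over triplicate slides.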 To be noted: fibrinogen-A647 binding fluorescence, higher = more signal.
The target of experiment [5] is Follistatin (Homo sapiens) (UniProt P19883). Briefly: FST protein binding to printed compounds – biochemical, small-molecule microarray, 635/667 nm fluorescence, primary screen (AID 1132). The following applies: 635 nm fluorescence, higher = more signal.
Follistatin (Homo sapiens), sequence (P19883 whole entry, looked up): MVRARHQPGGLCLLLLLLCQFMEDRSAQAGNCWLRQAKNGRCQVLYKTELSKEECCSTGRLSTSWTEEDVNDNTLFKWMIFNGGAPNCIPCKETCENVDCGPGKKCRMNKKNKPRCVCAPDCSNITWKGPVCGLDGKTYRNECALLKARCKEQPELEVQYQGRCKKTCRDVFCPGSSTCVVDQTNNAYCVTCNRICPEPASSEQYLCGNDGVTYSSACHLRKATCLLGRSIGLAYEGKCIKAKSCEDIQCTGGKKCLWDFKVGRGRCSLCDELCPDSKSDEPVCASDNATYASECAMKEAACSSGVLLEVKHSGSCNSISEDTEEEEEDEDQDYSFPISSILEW
The target of experiment [6] is Fibroblast growth factor 2 (Homo sapiens) (UniProt P09038). Briefly: basic fibroblast growth factor binding to printed compounds – biochemical, small-molecule microarray, 635/667 nm fluorescence, primary screen (AID 1133). To be noted: FGF2, fluorescence 635/667, higher = more signal.
Fibroblast growth factor 2 (Homo sapiens), sequence (P09038 whole entry, looked up): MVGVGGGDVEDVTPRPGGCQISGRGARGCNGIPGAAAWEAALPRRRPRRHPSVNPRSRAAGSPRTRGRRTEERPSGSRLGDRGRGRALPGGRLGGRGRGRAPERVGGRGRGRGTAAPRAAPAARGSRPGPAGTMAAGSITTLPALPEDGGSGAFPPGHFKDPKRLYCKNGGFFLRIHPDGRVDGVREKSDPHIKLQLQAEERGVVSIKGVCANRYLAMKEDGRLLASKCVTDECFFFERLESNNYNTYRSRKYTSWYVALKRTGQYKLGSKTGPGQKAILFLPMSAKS
A short description of experiment [7]: JC-1 mitochondrial potential readout, lung cancer cells – cell-based, A549, JC-1 fluorescence, basal, 24 h, 100 nL, profiling panel (AID 1138).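 Further: A549 lung adenocarcinoma cells under basal conditions with no added stimulus; test concentration not given here.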 To be noted: higher = more signal.
Another experiment has as its system Lefty1. Nature of the experiment: Lefty1 protein binding to printed compounds – biochemical, small-molecule microarray, 635/667 nm fluorescence, primary screen (AID 1139). The following applies: fluorescence 635/667, higher = more signal.
Experiment [8] deals with wheat germ agglutinin (Triticum aestivum), Alexa647-labelled. Nature of the experiment: Alexa647-WGA lectin binding to printed small molecules – biochemical, small-molecule microarray, 635/667 nm fluorescence, artefact control for SMM control-protein annotation, profiling panel (AID 1140).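 Further: score merges 667 nm feature emission with signal to noise over triplicate slides.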 The following applies: WGA-A647 binding, 635 nm fluorescence, higher = more signal.
Experiment [9] concerns the target Luciferin 4-monooxygenase (Photinus pyralis) (UniProt P08659). Briefly: inhibition of purified Photinus pyralis luciferase – biochemical, luminescence, purified enzyme, 2006 set, primary screen (AID 1141).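 Further: cell-free assay with purified firefly luciferase at 100 ng per well in PBS; test concentration not given here.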 The following applies: purified firefly luciferase, SteadyGlo luminescence, 30 min; higher = more signal, called active from +8 up or from −8 down.
For experiment [10], the system named is Wnt5a (protein binding on small-molecule microarray). Nature of the experiment: small molecules binding Wnt5a protein – biophysical, small-molecule microarray, 635/667 nm fluorescence, primary screen (AID 1142).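 Further: fluorescence read at 667 nm with signal to noise per printed feature.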 The following applies: 635 nm fluorescence, higher = more signal.
Experiment [11] in a line: ATP-based viability of Huh7 replicon cells – cell-based, CellTiter-Glo luminescence, basal, 48 h, cytotoxicity control for HCV replication inhibitor project, primary screen (AID 1143).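 Further: Huh7 hepatoma cells carrying a hepatitis C replication reporter with no stimulus; test concentration not given here.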 To be noted: higher = more signal, called active from +8 up or from −8 down.
Experiment [12] can be described thus: Pseudomonas biofilm growth suppression – PAO1 strain, BacTiter-Glo luminescence, LB-PBS, primary screen (AID 1144). The following applies: P. aeruginosa PAO1 biofilm, 12 h, higher = more signal.
A short description of experiment [13]: basal CRE-LacZ reporter activity in PC12 – cell-based, unstimulated, primary screen (AID 1145). To be noted: no forskolin, luminescence, 4.5 h, higher = more signal, called active from +8 up or from −8 down.
A short description of experiment [14]: forskolin-driven CRE-LacZ activity in PC12 – cell-based, CRE-LacZ reporter, forskolin-stimulated, primary screen (AID 1146).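 Further: PC12 cells with 6xCRE LacZ reporter stimulated by forskolin 10 µM; beta-galactosidase reporter signal reflecting CREB driven transcription.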 To be noted: luminescence, 4.5 h, higher = more signal, called active from +8 up or from −8 down.
Experiment [15] concerns the target Streptavidin (Streptomyces avidinii) (UniProt P22629). Nature of the experiment: compounds binding control protein streptavidin – biophysical, small-molecule microarray, 635/667 nm fluorescence, artefact control for SMM compound annotation, primary screen (AID 1147).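 Further: signal reflects streptavidin binding to arrayed compounds as a control protein.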 The following applies: higher = more signal.
Experiment [16] can be described thus: probe aInhba binding on compound microarray – biochemical, small-molecule microarray, 635/667 nm fluorescence, primary screen (AID 1148).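 Further: score merges 667nm spot fluorescence with signal-to-noise for antibody binding to printed compounds.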 To be noted: higher = more signal.
The target in experiment [17] is Torsin-1A (Homo sapiens) (UniProt O14656). Nature of the experiment: TOR1A wild-type binding on microarray – cell lysate, small-molecule microarray, lysate, 635/667 nm, primary screen (AID 1149). The following applies: COS7 hTOR1A-WT lysate, 635 nm fluorescence, higher = more signal.
Torsin-1A (Homo sapiens), sequence (O14656 whole entry, looked up): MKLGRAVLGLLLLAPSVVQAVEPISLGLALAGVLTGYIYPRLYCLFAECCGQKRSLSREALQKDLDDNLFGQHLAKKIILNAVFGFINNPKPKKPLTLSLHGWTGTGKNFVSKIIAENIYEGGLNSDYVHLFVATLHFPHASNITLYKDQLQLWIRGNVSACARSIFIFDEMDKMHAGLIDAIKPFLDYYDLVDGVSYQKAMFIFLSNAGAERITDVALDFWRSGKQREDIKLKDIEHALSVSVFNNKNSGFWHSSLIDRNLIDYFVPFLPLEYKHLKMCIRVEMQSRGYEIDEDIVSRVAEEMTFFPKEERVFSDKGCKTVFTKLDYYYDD
Experiment [18] shares this target. Briefly: torsin A mutant lysate binding on microarrays – cell lysate, small-molecule microarray, COS7 lysate, 635/667 nm fluorescence, primary screen (AID 1150).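 Further: score pools 667 nm emission and signal to noise measuring lysate protein binding.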 The following applies: COS7 hTOR1A mutant lysate, 635 nm fluorescence, higher = more signal.
Experiment [19] has as its system Sonic hedgehog protein (Shh). Briefly: Sonic hedgehog microarray binding compounds – biochemical, small-molecule microarray, 635/667 nm fluorescence, primary screen (AID 1151).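 Further: Shh protein binding to compounds spotted on small-molecule microarray slides; score combines spot fluorescence intensity with signal-to-noise across triplicate slides.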 The following applies: 635 nm fluorescence, higher = more signal.

The structures appear in SMILES notation. Calls of active or inactive are those of the source. Unless noted, how the calls were made is not given here.

Focal adhesion kinase 1 (Homo sapiens), sequence (Q05397 whole entry, looked up): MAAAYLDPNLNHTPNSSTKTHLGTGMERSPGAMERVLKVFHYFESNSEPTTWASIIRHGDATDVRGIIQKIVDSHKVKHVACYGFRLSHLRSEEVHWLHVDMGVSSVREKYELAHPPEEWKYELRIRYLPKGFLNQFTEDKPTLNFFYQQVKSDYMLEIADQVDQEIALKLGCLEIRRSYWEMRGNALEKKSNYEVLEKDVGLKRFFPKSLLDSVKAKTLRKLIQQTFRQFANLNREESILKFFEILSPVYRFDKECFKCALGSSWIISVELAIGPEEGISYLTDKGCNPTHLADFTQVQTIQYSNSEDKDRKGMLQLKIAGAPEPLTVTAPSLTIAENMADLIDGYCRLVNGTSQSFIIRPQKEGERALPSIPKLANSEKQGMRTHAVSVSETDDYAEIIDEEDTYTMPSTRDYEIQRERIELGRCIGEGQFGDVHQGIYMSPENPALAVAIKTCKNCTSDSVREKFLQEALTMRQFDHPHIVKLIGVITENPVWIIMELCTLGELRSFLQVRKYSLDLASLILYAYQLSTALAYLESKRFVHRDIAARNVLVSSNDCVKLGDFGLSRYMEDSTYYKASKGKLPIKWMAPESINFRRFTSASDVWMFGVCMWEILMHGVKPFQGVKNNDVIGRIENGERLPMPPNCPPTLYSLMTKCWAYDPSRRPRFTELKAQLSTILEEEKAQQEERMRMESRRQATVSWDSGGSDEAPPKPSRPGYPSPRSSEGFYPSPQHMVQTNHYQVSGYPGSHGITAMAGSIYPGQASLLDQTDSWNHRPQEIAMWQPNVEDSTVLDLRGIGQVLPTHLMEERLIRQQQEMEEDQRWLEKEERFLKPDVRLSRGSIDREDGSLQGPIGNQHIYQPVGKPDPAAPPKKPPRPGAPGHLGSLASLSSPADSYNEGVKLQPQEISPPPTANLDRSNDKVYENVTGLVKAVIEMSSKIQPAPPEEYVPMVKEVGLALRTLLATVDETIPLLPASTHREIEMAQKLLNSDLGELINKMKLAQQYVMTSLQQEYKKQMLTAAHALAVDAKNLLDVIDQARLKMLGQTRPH
Streptavidin (Streptomyces avidinii), sequence (P22629 whole entry, looked up): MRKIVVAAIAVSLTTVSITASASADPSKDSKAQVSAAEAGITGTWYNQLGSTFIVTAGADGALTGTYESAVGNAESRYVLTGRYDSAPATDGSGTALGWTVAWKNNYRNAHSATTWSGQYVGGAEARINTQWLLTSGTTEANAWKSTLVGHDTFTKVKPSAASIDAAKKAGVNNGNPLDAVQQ
Luciferin 4-monooxygenase (Photinus pyralis), sequence (P08659 whole entry, looked up): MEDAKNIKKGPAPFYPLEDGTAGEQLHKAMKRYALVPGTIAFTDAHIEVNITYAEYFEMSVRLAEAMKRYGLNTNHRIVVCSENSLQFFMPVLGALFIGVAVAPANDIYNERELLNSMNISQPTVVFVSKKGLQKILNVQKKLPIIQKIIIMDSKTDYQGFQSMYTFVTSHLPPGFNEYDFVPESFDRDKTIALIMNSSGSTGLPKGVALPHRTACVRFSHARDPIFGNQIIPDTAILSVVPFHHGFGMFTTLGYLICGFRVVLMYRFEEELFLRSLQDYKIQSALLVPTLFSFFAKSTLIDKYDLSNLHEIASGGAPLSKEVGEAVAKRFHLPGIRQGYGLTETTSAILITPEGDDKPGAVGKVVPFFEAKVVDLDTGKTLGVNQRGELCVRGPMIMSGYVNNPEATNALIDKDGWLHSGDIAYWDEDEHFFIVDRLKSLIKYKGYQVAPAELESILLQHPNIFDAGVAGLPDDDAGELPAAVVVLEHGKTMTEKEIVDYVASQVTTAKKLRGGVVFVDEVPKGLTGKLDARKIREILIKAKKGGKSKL

As for `CC(C)C[C@@H]1NC(=O)[C@@]23C(=O)N[C@@H](Cc4ccccc4)C2[C@H](C)[C@@]2(C)O[C@H]2C3/C=C/C/C=C\CNC(=O)[C@@H](CC(C)C)NC1=O` (stereo not given in full), the composite z-score was 0.455 in experiment [1]; 0.409 in experiment [2]; -0.0559 in [3]; 0.928 in experiment [4]; 0.797 in experiment [5]; 0.963 in experiment [6]. Further, the composite z-score in the experiment with Lefty1 is 0.84; in [8] it was 0.393; in [10], 0.0669; in [15], -0.463; in experiment [16] it was -0.128; in the experiment with Torsin-1A (Homo sapiens) [17], 0.295. The composite z-score came out at 0.068 with Torsin-1A (Homo sapiens) [18] and 1.39 in experiment [19]. Also, the z-score was 0.102 in [7]; -1.23 (inactive) in [9]; -0.91 (inactive) in [11]; 0.587 (inactive) in experiment [12]; 2.66 (inactive) in [13]; 0.158 (inactive) in [14].
On to `CCOC(=O)C[C@H]1[C@H](OC(=O)c2ccc(C(=O)c3ccccc3)cc2)[C@@H](NC(=O)c2ccc3ccccc3c2)c2cc(OCCCO)ccc2N1C(=O)c1ccc2ccccc2n1`, for which the composite z-score was determined as 0.565 in experiment [1]; 0.578 in experiment [2]; 0.44 in [3]; 0.892 in experiment [4]; 0.331 in [5]; 0.851 in [6]. The composite z-score with Lefty1 was 0.704; in [8] it was 0.0601; in experiment [10], 0.289; in experiment [15], 0.129; in [16], -0.0774; with Torsin-1A (Homo sapiens) [17], 0.182. Further, the values for the composite z-score (with Torsin-1A (Homo sapiens) [18]; in experiment [19]) were 0.819 and 0.94, respectively. The z-score was 2.1 in [7]; -0.818 (inactive) in experiment [9]; 0.311 (inactive) in experiment [11]; -0.0217 (inactive) in experiment [12]; -0.244 (inactive) in experiment [13]; -0.643 (inactive) in experiment [14].
Turning to `CCCCCCc1nc(-c2ccc(OC)nc2)cc2c1[Si](C(C)C)(C(C)C)OC2`, the composite z-score was -0.102 in experiment [1]; -0.493 in experiment [2]; -0.206 in experiment [3]; -0.137 in experiment [4]; -0.0974 in [5]; -0.206 in [6]. Moreover, the composite z-score was -0.0037 with Lefty1; -0.218 in [8]; -0.446 in experiment [10]; 0.151 in experiment [15]; -0.0963 in experiment [16]; -0.734 with Torsin-1A (Homo sapiens) [17]. The composite z-score with Torsin-1A (Homo sapiens) [18] was 0.706; in experiment [19], -0.0247. The z-score in experiment [7] is -1.46; in experiment [9] it was 0.997 (inactive); in [11] it was -3.35 (inactive); in experiment [12] it was -0.757 (inactive); in experiment [13], -0.36 (inactive); in [14], -0.565 (inactive).
Consider `COc1ccc([Si](C)(C)[C@@H]2[C@@H](CC(=O)N(CCO)Cc3ccccc3)O[C@]3(C(=O)N(Cc4ccc(N5CCC5=O)cc4)c4ccccc43)[C@H]2C)cc1`, for which the composite z-score was 1.28 in [1]; -0.324 in experiment [2]; -0.162 in experiment [3]; -0.263 in [4]; 0.818 in experiment [5]; 0.988 in [6]. Also, the composite z-score in the experiment with Lefty1 was 0.565; in experiment [8], 0.431; in experiment [10], -0.0009; in experiment [15], -0.301; in experiment [16] it was -0.318; with Torsin-1A (Homo sapiens) [17], -0.0822. Besides, the composite z-score with Torsin-1A (Homo sapiens) [18] worked out at 0.134; in [19], 0.7. Further, the z-score is 0.445 in [7]; 0.295 (inactive) in [9]; -5.9 (inactive) in experiment [11]; -0.259 (inactive) in experiment [12]; 5.16 (inactive) in [13]; 0.0245 (inactive) in experiment [14].
For the compound `C=CC[C@]1(C(=O)OC)N=C(c2ccc(OCCCO)cc2)O[C@H]1c1ccccc1N=[N+]=[N-]`, the composite z-score in experiment [1] is 3.65; in experiment [2], 1.21; in experiment [3], 1.01; in [4] it was 0.266; in experiment [5], 1.43; in experiment [6] it was 1.78. In addition, the composite z-score with Lefty1 amounted to 1.12; in experiment [8] it was 0.291; in experiment [10], 1.2; in experiment [15] it was 0.126; in experiment [16], 0.707; in the experiment with Torsin-1A (Homo sapiens) [17], 0.662. For the same compound, the composite z-score was determined as 1 in the experiment with Torsin-1A (Homo sapiens) [18] and 1.68 in [19]. In addition, the z-score is -0.674 in [7]; -11 (active) in experiment [9]; -3.62 (inactive) in experiment [11]; -1.04 (inactive) in experiment [12]; 0.171 (inactive) in experiment [13]; -2.05 (inactive) in experiment [14].
